EPAC1 agonist: human EPAC1 agonism, validation; O95398; EPAC1 Rap1b BODIPY-GDP exchange, fluorescence; Potency, µM, usual class: activators; 1% of 16,000 active; also: nearly all actives have a fitted effect of over 70% in size
EPAC2 ant val: human EPAC2 antagonism, validation; AID 1645886; EPAC2 Rap1B BODIPY-GDP exchange, fluorescence; Potency, µM (series often up to 112 µM), usual class: inhibitors; 1.7% of 16,000 active; Q8WZA2; also: nearly all actives have a fitted effect of over 40% in size
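Fluorescent exchange read-out: 100 nM EPAC2 with 250 nM RAP1B–BODIPY-GDP and 50 uM GDP; BODIPY-GDP release lowers fluorescence. Read at 480/540 nm every 5 min for 30 min at room temperature; normalized to 6.5 mM cAMP.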
Each line names hits and unclear results; the compound was inactive in the other large screens; ! = not active in a repeat. Only some compounds are listed: those with a hit (about 2.9% of all), similar ones and a draw of the others. Calls follow the shape of the dose curve; as a rule, active = well fitted curve in the direction sought with a large enough effect; inconclusive = small, poorly fitted or top-dose-only effect, or another doubt; inactive = no such curve, though single readings can be large; an effect the other way counts as inactive or inconclusive.

Cc1nc2sccn2c(=O)c1CCN1CCC(=C(c2ccc(F)cc2)c2ccc(F)cc2)CC1	EPAC1 agonist inconclusive, EPAC2 ant val 50.1µM!
CC(C(=O)O)c1cccc(Oc2ccccc2)c1 (centres undefined)	none
COc1ccccc1-c1ccc2ncnc(N(C)Cc3ccco3)c2c1	EPAC1 agonist inconclusive, EPAC2 ant val 50µM
COC(=O)[C@@H]1CCCN1C(=O)c1cnn(-c2ncc3c(n2)-c2ccccc2CCC3)c1C1CC1	none
COC(=O)C1CCCCN1Cc1nc(N2CCCN(C(C)=O)CC2)c2ccccc2n1 (centres undefined)	none
Cc1ccc2ncc(C)c(/C=C/c3ccc(N(C)C)cc3)c2c1	none
COc1ccccc1-c1cc(N(C)Cc2ccco2)ncn1	EPAC2 ant val inconclusive
O=C(CN1Cc2ccccc2OC(c2ccsc2)C1)N1CCN(Cc2ccc3c(c2)OCO3)CC1 (centres undefined)	EPAC2 ant val 56µM
CN(C)c1ccc(/C=C/c2ccnc3c2ccc2ccccc23)cc1	EPAC1 agonist inconclusive
COc1ccc(OC)c2c(/C=C/c3c[nH]c4ccccc34)ccnc12	none
COc1ccccc1CNC(=O)c1cnn(-c2nccc(-c3cccs3)n2)c1C	none
CC(C)C(=O)OCC(=O)[C@@]12O[C@H](C3CCCCC3)O[C@@H]1C[C@H]1[C@@H]3CCC4=CC(=O)C=C[C@]4(C)[C@H]3[C@@H](O)C[C@@]12C	none
CC(=O)N1CCC2(CCCN(c3ccc(-c4ccccc4)cc3)C2)CC1	EPAC1 agonist 100µM, EPAC2 ant val inconclusive
O=C(O)c1ccccc1Nc1cccc(C(F)(F)F)c1	EPAC2 ant val 35µM!
COc1cc2c(cc1O)CCN[C@]21CS[C@@H]2c3c(OC(C)=O)c(C)c4c(c3[C@H](COC1=O)N1[C@@H]2[C@H]2c3c(cc(C)c(OC)c3O)C[C@@H]([C@@H]1O)N2C)OCO4	none
CCCCC/C=C\C/C=C\C/C=C\C/C=C\CCCC(=O)O	EPAC2 ant val inconclusive
CCC1C(=O)NCCN1Cc1ccc2c(c1)CN(Cc1cccc(OC)c1OC)CCO2 (centres undefined)	none
c1ccc2c(N3CCCCCC3)nc(CN3CCCCC3c3nccs3)nc2c1 (centres undefined)	EPAC2 ant val 20µM
Cc1cnc(C)c(-c2ccc(F)c3c2OC(CNC(=O)/C=C/c2cccs2)C3)n1 (centres undefined)	none
Cc1ccc2c(/C=C/c3ccc(N(C)C)cc3)ccnc2c1C	EPAC1 agonist 100µM
COc1cc(CNC(=O)CCCC/C=C/C(C)C)ccc1O	EPAC2 ant val 40µM!
CC(=O)N[C@@H](CC(=O)N[C@@H](CCC(=O)O)C(=O)O)C(=O)O	none
COc1cccc(N2[C@@H](CC(C)=O)c3cc(C(F)(F)F)ccc3S2(=O)=O)c1	EPAC2 ant val inconclusive
CC(C)c1nc(C(=O)N2CCOc3ccc(CN4CCN(c5ccccn5)CC4)cc3C2)cs1	none
Cc1ccc(C(=O)Nc2ccc(S(=O)(=O)O)c3cc(S(=O)(=O)O)cc(S(=O)(=O)O)c23)cc1NC(=O)c1cccc(NC(=O)Nc2cccc(C(=O)Nc3cc(C(=O)Nc4ccc(S(=O)(=O)O)c5cc(S(=O)(=O)O)cc(S(=O)(=O)O)c45)ccc3C)c2)c1	EPAC1 agonist 89µM!
CC(=O)[C@]1(O)Cc2c(O)c3c(c(O)c2[C@@H](O[C@H]2C[C@H](N)[C@H](O)[C@H](C)O2)C1)C(=O)c1c(O)cccc1C3=O	EPAC1 agonist 112µM
CCOC(=O)C1=C(C)NC(C)=C(C(=O)OCC)C1c1ccccc1C=CC(=O)OC(C)(C)C	none
CCCCC[C@H](O)CC(=O)CCc1ccc(O)c(OC)c1	none
Cc1c(CN2CCOc3ccc(C(C)(O)COc4ccccc4)cc3C2)cnn1C (centres undefined)	none
CC(=O)N(Cc1ccc2c(c1)OCO2)Cc1cc2ccc(C)cc2nc1-c1cccc(C)c1	EPAC2 ant val inconclusive
COCC(=O)N1CCC2(CCCN(c3ccc(-c4ccccc4)cc3)C2)CC1	none
COc1ccc(SC[C@H](C)CN2CC[C@H](C)CCC2=O)cc1	EPAC2 ant val 50µM
CC(C)(CO)[C@@H](O)C(=O)NCCCC(=O)O	none

Compound activity (PubChem)
